From PubChem BioAssay
Compounds with a hit are over-represented: about 22% of the library has one in this group of screens.
CYP2C9 activ – activators of human CYP2C9. 1.4% of 96,000 active. activation factor at 5 µM. P11712. AID 1024. recombinant CYP2C9, luciferin-H conversion, luminescence; hits give high values; factor 1 = untreated enzyme, 0 = blocked;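 active = activation factor of 2 or more for CYP2C9 at a 5 µM dose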;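 note: 0 = sulfaphenazole-blocked wells and 1 = vehicle-only wells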
CYP2C19 inhib – inhibitors of human CYP2C19 | CYP2C19 Supersomes, luciferin-H EGE luminescence, 30 min | inhibition, % at 5 µM | 21% of 96,000 active | AID 778;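 active = CYP2C19 inhibition above a set limit at 5 µM in the primary screen, cut at about 50% in these data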;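 note: plate controls were negative control wells for no effect and 2.5 mM tranylcypromine positive control for full effect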
Target sequence (P33261 whole entry, looked up): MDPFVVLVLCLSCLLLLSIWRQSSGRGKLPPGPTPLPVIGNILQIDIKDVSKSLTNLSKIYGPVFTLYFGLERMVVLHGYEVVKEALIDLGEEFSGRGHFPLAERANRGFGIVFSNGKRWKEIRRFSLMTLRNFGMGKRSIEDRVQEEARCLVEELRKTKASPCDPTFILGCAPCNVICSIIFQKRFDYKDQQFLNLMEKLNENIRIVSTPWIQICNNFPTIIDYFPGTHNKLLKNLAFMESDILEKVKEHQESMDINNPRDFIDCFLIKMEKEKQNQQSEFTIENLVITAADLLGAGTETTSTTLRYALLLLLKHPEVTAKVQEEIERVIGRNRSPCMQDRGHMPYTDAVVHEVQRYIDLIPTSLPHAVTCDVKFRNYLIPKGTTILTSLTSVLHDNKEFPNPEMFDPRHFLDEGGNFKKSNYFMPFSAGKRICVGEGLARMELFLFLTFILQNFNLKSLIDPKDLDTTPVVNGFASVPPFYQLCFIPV
Measles CPE – protection of cells from measles virus | Measles virus-infected cells, CPE protection, absorbance | protection (pct of control), % at 4 µM | 1.5% of 140,000 active | AID 841; in the data active = protection mostly above about 24%, no sharp cut-off; inactive = mostly below about 26%
CYP2C19 activ – activators of human cytochrome P450 2C19; recombinant CYP2C19, luciferin-H EGE luminescence; hits give high values; 0 = fully inhibited enzyme, 1 = untreated enzyme; activation factor at 5 µM; 96,000 tested, under 10 active; AID 1025;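 active = activation factor of at least 2 at 5 µM in the primary screen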;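 note: 0 = wells with 2.5 mM tranylcypromine and 1 = vehicle-only wells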
CYP2C9 inh – inhibitors of human CYP2C9 | 20% of 96,000 active | inhibition, % at 5 µM | CYP2C9 Supersomes, luciferin-H conversion, luminescence | P11712;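 active = blocking of liver enzyme CYP2C9 beyond about 50% at 5 µM, limit read from the data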
An asterisk follows results filed as active; · = no result given.

SMILES | CYP2C9 activ | CYP2C19 inhib | Measles CPE | CYP2C19 activ | CYP2C9 inh
CCOCCn1c(N2CCN(c3ccc(OC)cc3)CC2)nc2c1c(=O)[nH]c(=O)n2C | 0.8 | 11.5 | 10.9 | 0.9 | 23.9
Cc1ccc(C)c(N2CCN(C(=O)Cc3cn(C)c4ccccc34)CC2)c1 | 1 | 46.2 | 7.2 | 0.5 | 4.3
Cc1ccc(C)c(C(=O)NCc2ccncc2)c1 | 0.5 | 45.6 | 44.8 | 0.5 | 53.7*
CCOC(=O)C1=C(N)OC2=C(C(=O)CCC2)C1c1cccnc1 (configuration not stated) | 0.9 | 22.5 | 8.4 | 0.8 | 6.8
O=C(Oc1ccc2c(c1)OCO2)c1ccc(F)cc1Cl | 0.9 | 35.3 | 6.4 | 0.6 | 14.6
O=S(=O)(c1cccc(C(F)(F)F)c1)N(CCCN1CCOCC1)Cc1cccs1 | 0.8 | 64.0* | 4.0 | 0.4 | 21.4
Cc1ccc(O)c(-c2cc(C(=O)NCc3ccncc3)[nH]n2)c1 | 0 | 74.7* | 19.6 | 0.3 | 96.2*
CCc1c(C)nc2cc(-c3cc(OC)cc(OC)c3)nn2c1N1CCCC1 | 0.7 | 26.5 | 0.9 | 0.7 | 33.2
Cc1[nH]nc2c1C1(CCN(C(=O)c3ccccc3)CC1)C(C#N)=C(N)O2 | 1.1 | -1.9 | 14.8 | 1 | -11.7
CSc1nc2ccccc2n1CC(=O)Nc1cc(C(F)(F)F)ccc1N1CCOCC1 | 0 | 87.4* | 25.1 | 0.1 | 96.6*
O=C1CCCN1C(=O)CCC(=O)N1CCCC1=O | 1.1 | -8.2 | 6.0 | 1.1 | -9.1
COc1ccc(S(=O)(=O)N2CCC(C(=O)NCc3ccccn3)CC2)cc1C | 2.3* | 23.5 | 2.9 | 0.8 | -129.9
CC1(C)C2CCC1(CS(=O)(=O)N1CCCc3ccccc31)C(=O)C2 (configuration not stated) | 3.2* | 41.5 | 28.1 | 0.6 | -222.2
COC(=O)c1ccc(NC(=O)CSCc2ccccc2C)cc1 | 0.1 | 94.4* | 9.8 | 0.1 | 92.5*
CC(C)c1ccc(/C=c2\sc3nc(-c4ccncc4)nn3c2=O)cc1 | 0.4 | 27.2 | 7.7 | 0.7 | 57.8*
CCCOC(=O)c1c(N)sc2c1CCC2 | 0.5 | 42.7 | 2.7 | 0.6 | 50.0*
Cc1ccc(S(=O)(=O)Nc2cc(C)nn2-c2ccccc2)cc1 | 0 | 4.3 | 9.4 | 1 | 99.6*
COCCNC(=O)C(C)OC(=O)c1cc2occc2n1C (configuration not stated) | 0.2 | 3.5 | 23.2 | 1 | 79.7*
CC1CCCN(CC(=O)Nc2ccc(S(=O)(=O)N3CCCCC3)cc2)C1 (configuration not stated) | · | · | 7.3 | · | ·
O=C(CN1CCC(n2nnc3cc(C(F)(F)F)ccc32)CC1)N1CCc2ccccc21 | 1.9 | 10.7 | 29.9 | 0.9 | -86.4
O=C(OCC(=O)N1CCN(C(=O)c2ccco2)CC1)c1ccccc1OCc1ccc(Cl)cc1 | 0.2 | 39.0 | 5.5 | 0.6 | 77.0*
Cn1cc(CNC(=O)COc2ccc(Cl)cc2Cl)cn1 | 1 | 89.3* | 5.2 | 0.1 | 1.8
Cc1ccc(C(C)C)c(OCC(=O)OCc2c(C)noc2C)c1 | 0.6 | 9.1 | 6.0 | 0.9 | 38.4
COc1ccc(OC)c(CCNC(=O)CC2Oc3ccccc3NC2=O)c1 (configuration not stated) | 1.1 | 50.1* | 12.0 | 0.5 | -8.2
O=C1CSC(=S)N1c1cccnc1 | 1.2 | -21.0 | 20.6 | 1.2 | -17.7
SMILES | CYP2C9 activ | CYP2C19 inhib | Measles CPE | CYP2C19 activ | CYP2C9 inh
N=c1n(CCN2CCOCC2)c2ccccc2n1CC(O)COc1ccccc1 (configuration not stated) | 1.1 | -10.7 | 4.7 | 1.1 | -10.1
CC1Sc2n(c3ccccc3[n+]2C)N=C1c1ccccc1 (configuration not stated) | · | · | 30.7 | · | ·
O=C(Nc1ccc(Cl)cc1)N(Cc1cccs1)Cc1cccs1 | 0.6 | 23.4 | 4.9 | 0.8 | 38.3
CCc1nc(SCc2cccnc2)c(C#N)cc1C | 0.7 | 57.3* | 3.1 | 0.4 | 31.5
CC1(C)Cc2c(c(N3CCOCC3)nc3snc(NC(=O)c4ccccc4)c23)CO1 | 0.1 | 6.0 | 6.4 | 0.9 | 88.1*
CC1CCCC(C)N1C(=O)CSc1nnc(-c2c[nH]c3ccccc23)o1 (configuration not stated) | 1.1 | 27.5 | 5.5 | 0.7 | -8.3
COc1ccc(CNc2nc3c(c(=O)[nH]c(=O)n3C)n2Cc2ccccc2C)cc1 | 1 | 6.9 | 12.9 | 0.9 | 4.7
Cc1ncsc1CCSc1nc2ccccc2c(=O)n1C | 0.3 | 76.9* | 11.1 | 0.2 | 68.5*
Cc1ccc(C)n1-c1ccc(C(=O)NC2CCN(Cc3ccccc3)CC2)cc1 | · | · | 10.8 | · | ·
COC(=O)CNc1nc(-c2ccncc2)nc2ccccc12 | 0.2 | 56.2* | 3.6 | 0.4 | 83.6*
O=C(NN1C(=O)C2C3C=CC(C4CC34)C2C1=O)c1ccc(Cl)cc1Cl (configuration not stated) | 1.1 | 2.0 | 2.3 | 1 | -14.2
CCOc1cc(C(C#N)N2CCOCC2)ccc1OC (configuration not stated) | 1 | 47.6 | 3.7 | 0.5 | 4.5
O=C(NCc1ccco1)c1cccc(-c2nnc(-c3ccccc3)o2)c1 | 0.2 | 71.1* | 8.9 | 0.3 | 82.5*
CC(/C=N/NC(=O)c1cc(C(C)(C)C)[nH]n1)=C\c1ccccc1 | 0.4 | 17.6 | 4.2 | 0.8 | 60.2*
On1nnc2ccc3ccccc3c21 | · | · | 11.4 | · | ·
COC(=O)c1c(C)[nH]c(C(=O)CSc2nnnn2-c2ccccc2)c1C | 1 | -8.7 | 5.2 | 1.1 | -3.5
CC(C)CNS(=O)(=O)c1ccc(CCC(=O)Nc2ccc3c(c2)OCO3)cc1 | 0.6 | 4.6 | 15.7 | 1 | 37.8
CCOC(=O)N1CCN(C(=O)C2CC(c3cc(OC)ccc3OC)=NO2)CC1 (configuration not stated) | 1.3 | -9.3 | · | 1.1 | -27.9
O=C(CSc1nnc2c(Cl)cc(Cl)cn12)N1CCOCC1 | 1.1 | -26.5 | 10.7 | 1.3 | -8.0
CCCCCC(=O)Nc1cc(N(C)C)nc2ccccc12 | 0.9 | -2.4 | 23.3 | 1 | 10.5
COc1ccc(OC(C)C(=O)Nc2cccc(OC)c2)cc1 (configuration not stated) | 0.3 | 87.0* | 4.7 | 0.1 | 74.9*
COc1ccc(S(=O)(=O)N2CCN(c3c(C)cccc3C)CC2)cc1OC | 0.1 | 98.9* | 8.5 | 0 | 93.9*
COc1ccc(/C=N/NC(=O)c2cccc([N+](=O)[O-])c2)cc1OC(=O)c1ccc(C)cc1 | 0.5 | 35.8 | 19.1 | 0.6 | 53.8*
COc1cccc(-n2c(SCC(=O)Nc3nccs3)nnc2-c2ccoc2C)c1 | · | · | 7.7 | · | ·
CCOC(=O)c1c(NC(=O)CSc2nnc(C)s2)sc2c1CCN(C)C2 | 0.8 | 2.5 | 3.2 | 1 | 15.8
COCCCn1c(C2CCCCC2)nc2oc3cc(OC)ccc3c(=O)c2c1=O | 0.3 | 51.9* | 13.6 | 0.5 | 70.1*
